Assay results published in PubChem BioAssay AID720650 (Broad Institute, 2013).
The source made the active and inactive calls. The rule behind the calls is not given here.

Assay: C difficile toxins, biochemical counterscreen, UDPG substrate absence, confirmatory dose response (AID 720650)
Details: series mostly up to 19.5 µM
In the case of CCCSc1nc2c([nH]1)c(=O)n(C)c(=S)n2C, the AC50 is reported as “inactive”. For CCCCNC(=O)C1CCN(S(=O)(=O)c2c(C)noc2/C=C\c2ccc(OC)cc2)CC1, the AC50 was “inactive”. For COc1ccc(S(=O)(=O)N2CCC[C@H]2C(=O)N2CCC[C@H]2C(=O)NCc2ccncc2)cc1C, the AC50 was “inactive”. For O=C(C[C@H]1C[C@H]2c3cc(NC(=O)c4ccc5c(c4)OCO5)ccc3O[C@H]2[C@@H](CO)O1)NCc1cccc(F)c1, the AC50 was “inactive”. In the case of COc1ccc(CNCCc2ccc3c(c2)OCO3)cc1Br, the AC50 is reported as “inactive”. With O=C(CCNC(=O)c1ccccc1Cl)N/N=C\c1ccc(O)cc1 the AC50 was 15.8 µM (active). With CCc1[nH]c(=O)c(C#N)c2c1CCCC2 the AC50 was “inactive”. With C/C(CCc1ccccc1)=N\NC(=O)C1C2CCCCC21 (stereo unspecified) the AC50 was “inactive”. For COc1ccc(C)cc1NC(=O)C(OC(=O)C1=NNC(=O)CC1)c1ccccc1 (stereo unspecified), the AC50 was “inactive”. For CCN(CCN(C)C)C(=O)C1CCN(S(=O)(=O)c2c(C)noc2/C=C/c2ccccc2F)CC1, the AC50 was “inactive”. With O=C(CSc1ccc2nnc(-c3ccc(F)cc3)n2n1)N1CCOCC1 the AC50 was “inactive”. In the case of CCCNC(=O)Nc1ccc2c(c1)C(=O)N(C)[C@H]1CC[C@H](CC(=O)NC3CCC3)O[C@@H]1CO2, the AC50 is reported as “inactive”. With O=S(=O)(c1ccccc1)N1CCN(Cc2nnc(-c3ccccc3)o2)CC1 the AC50 was “inactive”. With COc1ccc(NC(=O)CN(C)C(=O)c2cccc(NS(=O)(=O)c3ccc(Br)cc3)c2)cc1 the AC50 was “inactive”. With Cc1ccc(NC(=O)C2OCCc3ccccc32)cc1C (stereo unspecified) the AC50 was “inactive”. In the case of CNC(=O)C[C@H]1CC[C@@H]2[C@@H](COc3ccc(NC(=O)c4ccc(OC)cc4)cc3C(=O)N2C)O1, the AC50 is reported as “inactive”.
